Vaccinia Venus = vaccinia inhibition (Venus reporter); Vaccinia virus Venus reporter expression, fluorescence; Potency, µM (top dose mostly 36.5 µM), for the others: at the highest dose activity change, negative = inhibition, most hits filed as inhibitors; actives 0.46% (n = 330,000); AID 720580; calls by dose curve; tested in A549 cells; further: potency means the concentration at half of the fitted maximal effect; nearly all actives have a fitted effect of over 30% in size
HCMV inh = inhibitors of human cytomegalovirus. actives 4.5% (n = 410,000). AID 1259415. HFF cells, HCMV-luciferase reporter, 72 h; hits give low values. activity change, negative = inhibition, % at 57.5 µM; in the data active means activity change below about -60%; inconclusive means no clear call, values can overlap the other calls; inactive means above about -39%
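Inhibition of viral replication was scored as loss of reporter luminescence in HFFs infected with HCMV-luciferase (MOI 1 PFU/cell) for 72 h; compounds tested at 2 doses, normalized to buffer and Salinomycin controls.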
FMDV inh = foot and mouth disease virus antiviral activity; FMDV antiviral cell-based qHTS; Potency, µM (highest dose often 57.9 µM), inactives show top-dose activity change, negative = inhibition, usual class: inhibitors; actives 1.2% (n = 410,000); calls by dose curve; tested in HEK293T cells; further: read-out not given here; potency means the concentration at half of the fitted maximal effect; nearly all actives have a fitted effect of over 45% in size
LASV entry inh = Lassa virus entry inhibition; actives 1.2% (n = 300,000); Potency, µM (top dose mostly 37.9 µM), without a hit: at the top dose activity change, negative = inhibition, hits mostly inhibitors; Lassa virus pseudotype entry inhibition, cell reporter; AID 540256; calls by dose curve; tested in HEK293 cells; further: potency means the concentration at half of the fitted maximal effect; nearly all actives have a fitted effect of over 50% in size
MARV entry inh = inhibitors of Marburg virus binding or cell entry | Potency, µM (top dose mostly 37.8 µM), inactives show at the top dose activity change, negative = inhibition, most hits filed as inhibitors | Marburg virus pseudotyped entry inhibition, cell reporter | AID 540276 | actives 1.8% (n = 300,000); calls by dose curve; tested in HEK293 cells; further: potency means the concentration at half of the fitted maximal effect
Vaccinia mCherry = inhibitors of vaccinia virus infection (mCherry reporter signal) | actives 0.63% (n = 310,000) | Potency, µM (top dose mostly 36.5 µM), without a hit: at the highest dose activity change, negative = inhibition, actives largely listed as inhibitors | AID 720579 | Vaccinia virus mCherry reporter infection, fluorescence; calls by dose curve; tested in A549 cells; further: potency means the concentration at half of the fitted maximal effect; nearly all actives have a fitted effect of over 35% in size
Active calls of the source: *; i = inactive; u = inconclusive; x = no result given; + = active, no number; ! = a repeat was not active; [ ] = remark or other dose. Most compounds without a hit are left out; they make up all but 6.5% or so of the library. On the % scale 0 is the no-effect control and ±100 the full control effect.

SMILES | Vaccinia Venus | HCMV inh | FMDV inh | LASV entry inh | MARV entry inh | Vaccinia mCherry
CCC(=O)Nc1cc2nn(-c3ccc(C)cc3)nc2cc1C | -23.5% | -66.1*! | 6.31µM* | u | u | 0.5%
Cc1ccc(NC(=O)c2sc(=S)n(-c3cc(C)ccc3F)c2N)cc1 | -6.9% | -62.6* | 9.9% | -35.2%[46.1 µM] | 30.5%[46.1 µM] | -6.7%
CCOc1ccc(Nc2ncnc3c2nc2n3CCCCC2)cc1 | u | -33.4 | -24.4% | -4.5%[46.1 µM] | x | u
Cn1c(=O)c(=O)n(C)c2cc(N3CCCC3)c(NC(=O)c3ccc(C(C)(C)C)cc3)cc21 | -6.6% | 6.9 | -16.4% | -14.7%[46.1 µM] | 5.8%[46.1 µM] | 1.5%
C[n+]1c(/C=C/c2ccc(O)cc2)ccc2ccccc21 | 4.6% | -18.8 | 55.9% | 16.6% | u | i
C=CCNC(=S)N/N=C/c1ccc(N(CC)Cc2ccccc2)cc1 | u | -12.2 | u | 16.4µM* | 11.6µM* | u
O=c1cc(-c2ccccc2)nc(Sc2ccc([N+](=O)[O-])cc2[N+](=O)[O-])[nH]1 | -4.1% | -34.3 | 15.8µM* | 16.9% | 5.2%[46.1 µM] | -16.6%
CCc1ccccc1N1CC(c2nc3ccccc3n2CCC2CCCCC2)CC1=O (stereo not given) | u | -107.7* | u | u | u | i
COc1ccc(-n2nc3c(N4CCC(C(=O)NCc5ccccc5C)CC4)nnc(C)c3c2C)cc1 | u | u | -11.4% | u | u | -12.3%
COc1ccccc1CNc1ncnc2sccc12 | -5.6% | -75.9* | -27.5% | u | 6.31µM* | i
Cc1ccc(CSc2nnc3nc(C)cc(C)n23)cc1 | 23.4% | -83.7* | -3.7% | 20.2% | u | x
Cc1ccc(S(=O)(=O)N2CCCOC2CNC(=O)C(=O)NCCc2c[nH]c3ccccc23)cc1 (stereo not given) | u | -63.6* | 0.0% | u | u | u
CCOC(=O)N1CCN(c2ncc3c(n2)CC(c2ccccc2O)CC3=O)CC1 (stereo not given) | u | u | 22.4µM* | u | 1.8%[46.1 µM] | u
Cc1cc(Cl)c(C)c(S(=O)(=O)N2CCN(CC(=O)N3CCOCC3)CC2)c1Cl | x | + | -19.5% | x | x | x
C=C1C=C(C)n2ncc(C(=O)N(CCc3ccccc3)Cc3ccccc3)c2N1 | -10.7% | x | x | x | x | -12.8%
Cc1cc(C)c(C#N)c(SCCN2CCCCC2)n1 | 3.6% | -95.7* | -15.1% | u | u | i
CC(=O)c1cccc(-c2cnc3ccc(-c4cccc(CO)c4)nn23)c1 | x | -95.2* | x | x | x | x
CC(C)CC1Nc2ncnc(N3CCN(c4ccccn4)CC3)c2N(Cc2ccc(Br)cc2)C1=O (stereo not given) | u | 1.3 | -15.4% | x | x | -24.2%
O=C(Nc1ccc(N2CCCCC2)c(Cl)c1)c1ccc(N2CCOCC2)c([N+](=O)[O-])c1 | u | -80.4* | x | u | u | -18.7%
CCc1nnc(N/N=C/c2ccccc2Cl)n1N | u | -3.2 | x | u | 4.4% | u
COC(=O)[C@H](c1ccccc1)N1CCCCCC1 | x | x | x | x | 10.2%[46.1 µM] | x
CC(C)(C)C(=O)Cn1c(=O)n(-c2ccccc2)c(=O)c2c3c(sc21)CCC3 | -4.9% | -13.7 | 0.0% | 23.3%[46.1 µM] | u | -12.0%
CSc1ccccc1OCc1cc(C(=O)NC(C)c2cnn(C)c2)no1 (stereo not given) | -14.8% | 71.3 | 10.2% | 6.7% | 17.4% | -21.5%
COc1c(Cl)c(=O)oc2ccc(Cl)cc12 | -20.9% | 0.7 | -0.6% | x | x | -29.5%
O=C(C1CCN(Cc2ccccc2O)CC1)N1CCN(Cc2ccc3c(c2)OCO3)CC1 | -4.9% | -64.6* | -21.4% | 2.1% | u | i
SMILES | Vaccinia Venus | HCMV inh | FMDV inh | LASV entry inh | MARV entry inh | Vaccinia mCherry
COc1ccc(-c2noc(N(c3ccc(F)c(Cl)c3)c3nc(-c4ccc(OC)c(OC)c4)no3)n2)cc1OC | -5.5% | -9.1 | 7.2% | -19.4%[46.1 µM] | -0.1%[46.1 µM] | 0.4%
O=C1C=C(Nc2ccccc2)c2ccccc2C1=O | 7.94µM* | -64.1* | u | 7.08µM* | u | u
O=C(NC1CCN(Cc2ccccc2)CC1)c1ccccc1OCc1ccccc1 | x | -13.8 | u | x | x | x
COC(=O)CCSc1cc(NCCCOC(C)=O)c([N+](=O)[O-])c2nonc12 | 10.6% | x | x | x | x | 46.1%
CC(C)N1CCC2(CC1)N=C(c1ccc3c(c1)OCO3)CC(c1cc(Cl)ccc1O)N2 (stereo not given) | -29.3% | -80.8* | u | u | -27.9% | x
CN1C(=O)C(=Cc2sc(=O)n(-c3ccccc3)c2N(C)C)C(=O)N(C)C1=O | 26.9% | -60.1* | 15.8µM* | -62.7% | u | -7.1%
CCc1ccc(C=C2SC(=S)N(CCCC(=O)Nc3ccc(C(=O)O)cc3)C2=O)cc1 | -2.7% | u | 3.4% | x | x | 6.5%
O=C(NC1CC1)c1[nH]c(C(F)(F)F)nc1-c1ccccc1 | -7.0% | -10.8 | -21.3% | x | x | i
CC(NS(=O)(=O)c1ccc2[nH]c(=O)c(=O)[nH]c2c1)C(=O)O (stereo not given) | -9.3% | -92.2* | -15.7% | -1.7% | 16.2% | -1.4%
O=C(C1CCCN(S(=O)(=O)c2cccc3nsnc23)C1)N1CCN(c2ccccn2)CC1 (stereo not given) | -21.8% | -64.8* | 28.2µM* | -53.6% | u | i
CCOc1ccc(CCNC(=O)c2c(C)oc3ncnc(N4CCOCC4)c23)cc1 | -5.1% | -21.5 | -8.0% | u | x | -18.6%
CCc1ccc(NC(=O)CSc2ccc3nc(-c4ccc(OC)cc4)cn3n2)cc1 | -11.2% | 64.0 | 39.5% | u | x | -3.7%
COc1ccc(NCc2nc3ccccc3n2CCOc2ccccc2C)cc1 | u | 20.9 | 9.5% | -0.8%[46.1 µM] | u | -28.4%
C=C(C)CCCN1C=C(C(=O)OCC)C(c2ccccc2)NC1=O (stereo not given) | x | x | x | u | -13.9%[14.2 µM] | x
O=C1C(=O)N(C2CCN(C(=O)c3ccc(Cl)cc3)CC2)CCN1Cc1ccc(F)cc1 | 5.1% | 15.7 | -13.7% | 6.3%[46.1 µM] | x | -8.2%
COc1ccc(C2C(C#N)=C3NC(=O)c4c(sc5c4CCCCC5)N3C3=C2C(=O)CC(C)(C)C3)cc1 (stereo not given) | x | -4.3 | -24.9% | 23.1µM* | u | x
Cc1nnc(SCC(=O)c2cc(C)n(-c3ccc4c(c3)OCO4)c2C)s1 | -3.6% | -65.7* | x | -5.8% | u | -9.5%
CC(=O)NC(Cc1cccc(C)c1)C(=O)NC1CCN(C(=O)c2ccc([N+](=O)[O-])cc2)CC1 (stereo not given) | 4.4% | -74.4* | 16.8% | -6.2% | -0.6% | i
CCCn1nc([N+](=O)[O-])c(C(C#N)c2nc3ccccc3s2)c(Cl)c1=O (stereo not given) | x | -90.3* | u | -15.7% | u | x
Cc1ccc(C)c(CN2C[C@H](Sc3ccccn3)C[C@H]2C(=O)Nc2ccc3sc(C)nc3c2)c1 | 0.5% | x | -4.1% | x | x | i
N#C/C(=C\c1ccc(Cl)cc1)c1nc(-c2cc3c(ccc4ccccc43)oc2=O)cs1 | -1.2% | -2.3 | -5.6% | -19.6%[46.1 µM] | x | -2.8%
N#CC(=C(/N)Sc1ccccc1N)/C(C#N)=C(/N)Sc1ccccc1N | x | x | -19.5% | x | u | x
CCc1ccc(Nc2n[n+](-c3ccccc3)c(-c3c(Cl)cccc3Cl)s2)cc1 | 8.91µM* | -98.2* | 28.2µM* | x | x | u
O=C(NC1CCCCC1)c1c[nH]c2ccc(S(=O)(=O)Nc3ccccc3F)cc2c1=O | -7.1% | 28.9 | 25.2% | 7.2%[46.1 µM] | 10.4%[46.1 µM] | -4.9%
COc1ccccc1NC(=O)C1=C(C)Nc2nc(SCc3ccccc3)nn2C1c1cccs1 (stereo not given) | -13.9% | u | -14.5% | u | u | -19.2%
CCOc1ccccc1NC(=O)c1nc(S(=O)(=O)Cc2cccc(C)c2)ncc1Cl | -25.4% | -112.7* | 14.1µM* | 2.4%[46.1 µM] | -5.6%[46.1 µM] | -23.7%
